Experimental data reported in the OligoGym collection.

biological target: FAM194A; experiment: pooled miR-30 sensor sort-seq; sequence = guide strand; conditions: shRNA
Further: reference of the scale not given here.

| Sequence | sensor-assay potency score (higher = more potent) |
| --- | --- |
| TTTTCTTTTGCCTTGAGTCTGT | 0.354 |
| TAGAAATCTTGTCTTGTTCTAA | 0.351 |
| TAGAATATTTGTGTTGTCCCAT | 0.0372 |
| TTATTGTCTTCATTATATCTTG | -0.455 |
| TACAATGTCATCAATTATCTGT | 0.418 |
| TTAAGCGCTTTGAATCATCTTC | -0.166 |

biological target: FAM203A; experiment: as above; conditions: shRNA

| Sequence | sensor-assay potency score (higher = more potent) |
| --- | --- |
| TGATGTCGGTGCTCGAAGCAGC | -0.572 |
| TTGCAGTGGTTTTCTGTCCAGT | -0.715 |
| ATGGCTTCAACAAGCATCTTGC | -0.247 |
| TCCAACTGCTCCTGCTCCCTGC | -0.834 |
| TGGACCACGCACCTGTCGGGGT | -1.1 |
| TGCATCAGGTTCTCGCTGCTTG | -0.383 |
| TCTTGCGGATGTCTGCATCAGG | -1.13 |
| AGGTCCAAGCAACCACTCGTGA | -1.79 |
| TTCAACAAGCATCTTGCGGATG | -0.806 |
| TAGCCGGGCGTGCACAGCGCGC | -1.89 |
| TGCAAGTCGACAGGCAGCCGTT | -1.26 |
